In PubChem BioAssay (NCI):
This is part of a sample that, as a whole, favours compounds with a hit. Of some 83,000 tested, about 20% had one in any assay.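 Step 1: grow cells in 96-well plates. Step 2: add test compound at a single concentration. Step 3: incubate 48 h. Step 4: record percent growth.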 Unmarked numbers belong to inactive results. The source made the active and inactive calls. The calls were made as follows: active = growth percent below 10; inactive = the rest.

Columns and labels:
Assay in all cases: NCI-60 one-dose screen, 48 h (100 = growth as untreated, 0 = no growth, -100 = all killed)
Settings in all cases: 10 µM unless noted
[1] = tested on: HCT-15 colon
[2] = tested on: HT29 colon
[3] = tested on: SNB-75 CNS
[4] = tested on: SNB-19 CNS
[5] = tested on: U251 CNS
[6] = tested on: PC-3 prostate
[7] = tested on: SK-MEL-5 melanoma
[8] = tested on: UACC-62 melanoma
[9] = tested on: LOX IMVI melanoma
[10] = tested on: SK-MEL-28 melanoma

CN1CCN(C(=O)OCc2ccc3c(Cl)cc(Cl)c(O)c3n2)CC1
growth [1]: 22.8%
growth [2]: 103%
growth [3]: 70.7%
growth [4]: 53.3%
growth [5]: 36.6%
growth [6]: 44.1%
growth [7]: 49.6%
growth [8]: 60%
growth [9]: 49.3%
growth [10]: 67.1%

O=C(/C=C/c1cccs1)c1ccc(Cl)nc1
growth [1]: 100%
growth [2]: 101%
growth [3]: 95.2%
growth [4]: 102%
growth [5]: 99.9%
growth [6]: 104%
growth [7]: 104%
growth [8]: 97.2%
growth [9]: 102%
growth [10]: 105%

Cn1cc(-c2nonc2-c2c[nH]c3ccc(Br)cc23)c2cc(Br)ccc21
growth [1]: 28.2%
growth [2]: 20.6%
growth [3]: -11.2% (active)
growth [4]: 42.8%
growth [5]: 42.9%
growth [6]: 43.4%
growth [7]: 70.3%
growth [8]: 53.9%
growth [9]: 24.8%
growth [10]: 59.4%

C[C@@H]1CCC[C@H]1CC(N)C(=O)O (stereo not given in full)
growth [1]: 90.6%
growth [2]: 116%
growth [3]: 103%
growth [4]: 117%
growth [5]: 114%
growth [6]: 96.8%
growth [7]: 98.5%
growth [8]: 116%
growth [9]: 91.3%
growth [10]: 108%

COc1cc2oc(-c3cccc(NC(=O)c4cccc(Br)c4)c3)cc(=O)c2c(OC)c1OC
growth [1]: 31.3%
growth [2]: 34.7%
growth [3]: 62.6%
growth [4]: 75.2%
growth [5]: 53.9%
growth [6]: 34.6%
growth [7]: 48.6%
growth [8]: 57.1%
growth [9]: 39.6%
growth [10]: 71.1%

S=C(Nc1ccc(-c2nc(N3CCOCC3)c3cccn3n2)cc1)Nc1cccnc1
growth [1]: 18.4%
growth [2]: 22.8%
growth [3]: 36.5%
growth [4]: 32.2%
growth [5]: 31.7%
growth [6]: 16.4%
growth [7]: 58.2%
growth [8]: 25.4%
growth [9]: 30.8%
growth [10]: 45.9%

Cc1ccc(CNc2ccc(Cl)cc2NCc2ccc(C)c(O)c2)cc1O
growth [1]: 7.28% (active)
growth [2]: 49.1%
growth [3]: 41.1%
growth [4]: 29.5%
growth [5]: 21.9%
growth [6]: 7.21% (active)
growth [7]: 32.7%
growth [8]: 38.6%
growth [9]: 2.86% (active)
growth [10]: 31.9%

CN1CCN(C(=O)c2ccc(NC(=O)Nc3ccc(-c4nc(N5CCOCC5)c5cccn5n4)cc3)cc2)CC1
growth [1]: 13.2%
growth [2]: 5.74% (active)
growth [3]: -37.7% (active)
growth [4]: 3.27% (active)
growth [5]: 3.91% (active)
growth [6]: 5.5% (active)
growth [7]: -61.6% (active)
growth [8]: -41.3% (active)
growth [9]: -3.2% (active)
growth [10]: -18.4% (active)

CCOC(=O)C(=Cc1cccc(Cl)c1)C(=O)OCC
growth [1]: -51.1% (active)
growth [2]: -62.5% (active)
growth [3]: 35.3%
growth [4]: 51.5%
growth [5]: 26.6%
growth [6]: 25.2%
growth [7]: 53.5%
growth [8]: -9.18% (active)
growth [9]: -65.1% (active)
growth [10]: -39% (active)

C#CCOc1cccc(Nc2ncnc3c(NC(=O)C=C)cccc23)c1
growth [1]: 21.3%
growth [2]: 5.3% (active)
growth [3]: 23%
growth [4]: 28.1%
growth [5]: 24.7%
growth [6]: 23.8%
growth [7]: 8.31% (active)
growth [8]: 17.4%
growth [9]: 8% (active)
growth [10]: 52.1%

C=C1C(=O)O[C@H]2[C@H]1CC/C(COC(=O)N[C@H]1C[C@H](O[C@H]3C[C@](O)(C(=O)CO)Cc4c(O)c5c(c(O)c43)C(=O)c3c(OC)cccc3C5=O)O[C@@H](C)[C@H]1O)=C\CC[C@@]1(C)O[C@@H]21
growth [1]: 99.2%
growth [2]: 25.2%
growth [3]: 56.4%
growth [4]: 68.4%
growth [5]: 45.3%
growth [6]: 78%
growth [7]: 68.3%
growth [8]: 34.6%
growth [9]: 0.614% (active)
growth [10]: 9.44% (active)

OB(O)c1cccc(-c2nc3ccc4[nH]ncc4c3c3c2CCCC3)c1
growth [1]: 37.6%
growth [2]: 48.1%
growth [3]: -30.6% (active)
growth [4]: 78.4%
growth [5]: 56.7%
growth [6]: 53.9%
growth [7]: 68.1%
growth [8]: 35.5%
growth [9]: 35.6%
growth [10]: 91.9%

O=C(Nc1nc2ccc(F)cc2s1)c1cccnc1Nc1ccc(Cl)cc1
growth [1]: 29%
growth [2]: 30.1%
growth [3]: 62.2%
growth [4]: 26.4%
growth [5]: 21.6%
growth [6]: 14%
growth [7]: 5.56% (active)
growth [8]: 28.4%
growth [9]: 48.3%
growth [10]: 61.9%

Fc1cc2c(cc1Cl)N(c1ncnc3ccc(-c4cnc5[nH]ncc5c4)cc13)CC2
growth [1]: 58.8%
growth [2]: 56.3%
growth [3]: 19.7%
growth [4]: 69.4%
growth [5]: 76.6%
growth [6]: 53.9%
growth [7]: 85.2%
growth [8]: 58.1%
growth [9]: 47.2%
growth [10]: 83.4%

CC(C)N1CCN(Cc2ccc3c(NNC(=O)c4ccccc4)nc4cc(F)ccc4n23)CC1
growth [1]: 31.7%
growth [2]: 31.3%
growth [3]: 54.7%
growth [4]: 29.7%
growth [5]: 17%
growth [6]: 36.9%
growth [7]: -8.08% (active)
growth [8]: 7.2% (active)
growth [9]: 6.12% (active)
growth [10]: 29.5%

Cc1ccc(C(C(N)=O)C(C(N)=O)c2ccccc2)cc1 (stereo not given)
growth [1]: 110%
growth [2]: 109%
growth [3]: 114%
growth [4]: 109%
growth [5]: 104%
growth [6]: 105%
growth [7]: 117%
growth [8]: 119%
growth [9]: 108%
growth [10]: 123%

COc1cc(-c2cc(-c3ccc(N(C)C)cc3)nc(N3CCC(O)CC3)c2C#N)cc(OC)c1OC
growth [1]: -41.1% (active)
growth [2]: 2.08% (active)
growth [3]: -17.2% (active)
growth [4]: 30.2%
growth [5]: 12.9%
growth [6]: 12.7%
growth [7]: -99% (active)
growth [8]: -26.8% (active)
growth [9]: -0.767% (active)
growth [10]: -28.7% (active)

CC(C)c1ccc(COCc2cc(CN3CCCC3)c(O)c3ncccc23)cc1
growth [1]: -35.5% (active)
growth [2]: 30.5%
growth [3]: 25.9%
growth [4]: 17.3%
growth [5]: -13.2% (active)
growth [6]: 11.6%
growth [7]: 4.48% (active)
growth [8]: -9.84% (active)
growth [9]: -33% (active)
growth [10]: 27.3%

COc1ccc(-c2nnc(-c3ccc4c(c3)nc(-c3ccncc3)n4C3CCCCC3)o2)cc1
growth [1]: 53.6%
growth [2]: 53%
growth [3]: 72.2%
growth [4]: 89.4%
growth [5]: 59.7%
growth [6]: 49.7%
growth [7]: 17.2%
growth [8]: 68.3%
growth [9]: 72.5%
growth [10]: 94.6%

N#CCSc1nnc2n(Cc3ccccc3)c(=O)c3c4c(sc3n12)CCCC4
growth [1]: 96.2%
growth [2]: 111%
growth [3]: 91.1%
growth [4]: 104%
growth [5]: 101%
growth [6]: 95.2%
growth [7]: 95.3%
growth [8]: 95.6%
growth [9]: 98.1%
growth [10]: 116%

CC(=O)OCc1nc(C#N)c(N(C)C)o1
growth [1]: 88.6%
growth [2]: 99.2%
growth [3]: 81.5%
growth [4]: 95.9%
growth [5]: 95.5%
growth [6]: 104%
growth [7]: 105%
growth [8]: 89.3%
growth [9]: 99.2%
growth [10]: 109%

O=C(c1ccc(Cl)cc1)N1CCN(c2ccnc3cc(Cl)ccc23)CC1
growth [1]: 95.5%
growth [2]: 81.7%
growth [3]: 110%
growth [4]: 84.2%
growth [5]: 78.7%
growth [6]: 80%
growth [7]: 90.8%
growth [8]: 71.5%
growth [9]: 103%
growth [10]: 99.6%

CN(C)C1CCN(Cc2ccc(NC(=O)c3cncc(C#Cc4cnc(N)c5ncccc45)c3)cc2C(F)(F)F)CC1
growth [1]: 53.2%
growth [2]: 19.3%
growth [3]: 127%
growth [4]: 97.8%
growth [5]: -51.5% (active)
growth [6]: 80.6%
growth [7]: 50.6%
growth [8]: 91.5%
growth [9]: 63.7%
growth [10]: -53.9% (active)

O=C(c1cc2ccccc2o1)c1nn(-c2ccccc2)/c(=N/N=Cc2cn(-c3ccccc3)nc2-c2cc3ccccc3oc2=O)s1
growth [1]: 87.8%
growth [2]: 107%
growth [3]: 97.2%
growth [4]: 101%
growth [5]: 83.1%
growth [6]: 93%
growth [7]: 102%
growth [8]: 97.2%
growth [9]: 95.6%
growth [10]: 114%

O=C1COCCN1c1ccc(Nc2nc(Cl)nc(OCc3cn(Cc4ccccc4)nn3)n2)cc1
growth [1]: 93.3%
growth [2]: 90.8%
growth [3]: 101%
growth [4]: 90.3%
growth [5]: 83.4%
growth [6]: 89.4%
growth [7]: 95.8%
growth [8]: 92.2%
growth [9]: 75.7%
growth [10]: 101%

CCOC(=O)c1cn2ncnc(Oc3ccc(NC(=O)NC4CCCCC4)c(Cl)c3)c2c1C
growth [1]: 69.4%
growth [2]: 81.6%
growth [3]: 0.475% (active)
growth [4]: 66.1%
growth [5]: 49.3%
growth [6]: 67.7%
growth [7]: 84.5%
growth [8]: 80.4%
growth [9]: 54.9%
growth [10]: 93.9%

CC1Cc2c(Cl)ncnc2N(C)c2ccc(F)cc21 (stereo not given)
growth [1]: 106%
growth [2]: 90.6%
growth [3]: 59.8%
growth [4]: 104%
growth [5]: 89.7%
growth [6]: 87.5%
growth [7]: 76.9%
growth [8]: 99.6%
growth [9]: 92.3%
growth [10]: 86.5%
